This is part of a sample that, as a whole, favours compounds with a hit. Of some 83,000 tested, about 20% had one in any assay.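 Assay: single dose, 48 h. Readout: percent growth (0 = no net growth; negative = cell death). Active: <10.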 A number with no mark means an inactive call. Calls of active or inactive are those of the source.

For the assay, the system named is HL-60(TB) leukemia. The assay is described as follows: NCI-60 one-dose screen, 48 h (100 = growth as untreated, 0 = no growth, -100 = all killed). The note with it: 10 µM unless noted.
Consider `COc1ccc(N2CCN(C3=C(Cl)C(=O)C(C)=C(C)C3=O)CC2)cc1`, for which the growth was 80.3%.
For the compound `O=C(NNc1nc2cc(F)ccc2n2cccc12)c1ccncn1`, the growth is -4.33% (active).
As to `COC[C@@]1(C)CC[C@]2(C)CC[C@]3(C)C(=CC[C@@H]4[C@@]5(C)CCCNC(C)(C)[C@@H]5CC[C@]43C)C2C1` (stereo partly drawn), the growth is 48.3%.

Source of the values: PubChem BioAssay (NCI).
